Drawing on the supplement of paper PMC13380429, this text covers morphology score for 13 molecules.

The subject of the experiment is Vero E6 infected with SARS-CoV-2. As to the kind of experiment: morphology score (similarity to uninfected cells); higher = more like uninfected cells. The settings on record: 24 h.
For the molecule `CCN(Cc1ccc(Cl)nc1)/C(=C/[N+](=O)[O-])NC` [nitenpyram] (10 µM), the morphology score was found to be 0.0591.

Molecule `Cc1cc(OCc2nc(-c3ccccc3Cl)cs2)ccc1OCC(=O)O` [GPR120-modulator-1] (10 µM) registered a morphology score of -0.0706.

With `O=C1NC(c2cccc([N+](=O)[O-])c2)=CCN1c1ccccc1O` [icilin] (10 µM), the morphology score is 0.0675.

`CN(C)CCCN1c2ccccc2Sc2ccc(Cl)cc21` [chlorpromazine] (0.833333 µM): the morphology score is 0.071.

As for `Nc1nc(OCc2cc(Br)cs2)c2[nH]cnc2n1` [lomeguatrib] (10 µM), the morphology score was found to be 0.19.

Regarding `Cc1c[nH]c(=O)n(CCCN2CCN(c3ccccc3OCC(F)(F)F)CC2)c1=O` (10 µM), the morphology score stood at 0.0456.

`C=CC(=O)N1CCC[C@@H](n2nc(-c3ccc(Oc4ccccc4)cc3)c3c(N)ncnc32)C1` [ibrutinib] (10 µM) returned a morphology score of 0.197.

On to `CC[C@@H]1C(=O)N(C)c2cnc(Nc3ccc(C(=O)N[C@H]4CC[C@H](N5CCN(CC6CC6)CC5)CC4)cc3OC)nc2N1C(C)C` [volasertib] (10 µM), for which the morphology score is -0.314.

Turning to `CCC1(c2ccc(N)cc2)CCC(=O)NC1=O` (stereo not drawn) [aminoglutethimide] (10 µM), the morphology score was -0.0825.

Molecule `Cc1n[nH]c2ccc(-c3cncc(OC[C@@H](N)Cc4ccccc4)c3)cc12` (10 µM) had a morphology score of 0.111.

Take `CC1(N)CCN(c2cnc(-c3cccc(Cl)c3Cl)c(N)n2)CC1` (0.833333 µM): the morphology score was 0.0281.

The molecule `CCC(O)(CC(N)=O)c1ccccc1` (stereo not drawn) [3-hydroxy-3-phenylpentanamide] (10 µM) came in with a morphology score of 0.0251.

With `N#CCNC(=O)c1ccc(-c2ccnc(Nc3ccc(N4CCOCC4)cc3)n2)cc1` (0.833333 µM), the morphology score stood at 0.412.
